The supplement of paper PMC11732987, “Enantioselective OTUD7B fragment discovery through chemoproteomics screening and high-throughput optimisation” (Communications Chemistry, 2025)

Legend:
Test in all cases: log2 ratio of Biotin-Ahx-Ub-VS probe labelling (fragment/DMSO); higher = less target engagement (more negative = stronger competition), active = hit call of the paper (q ≤ 0.05, log2 ratio ≤ -1)
Settings in all cases: compound concentration: 200 uM; treatment time: 3 h
[1] = target: T1, OTUD6B (UniProt Q8N6M0)
T1 sequence (whole entry): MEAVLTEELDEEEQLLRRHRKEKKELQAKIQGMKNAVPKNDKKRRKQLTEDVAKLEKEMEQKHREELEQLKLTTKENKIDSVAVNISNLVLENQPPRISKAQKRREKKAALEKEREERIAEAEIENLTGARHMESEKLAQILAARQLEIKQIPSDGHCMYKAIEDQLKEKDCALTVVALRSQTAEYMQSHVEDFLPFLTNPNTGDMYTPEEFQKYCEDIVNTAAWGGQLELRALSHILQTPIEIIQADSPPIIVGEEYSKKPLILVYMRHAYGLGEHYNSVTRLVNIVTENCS
How it was run: (§1)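 Using Biotin-Ahx-Ub-VS at 0.5 µM final for 1 h, DUBs were labelled in HEK293T lysate (495 µg per sample) that had first been treated in triplicate with fragment at 200 µM or vehicle for 3 h. NeutrAvidin enrichment, LysC and trypsin digestion and diaPASEF LC-MS/MS followed. Spectronaut label-free quantities were global-median-normalised. Values are average log2 fragment/vehicle ratios by unpaired t-test, using proteins with ≥2 unique peptides.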

[2] = target: T2, OTUD7B (UniProt Q6GQQ9)
T2 sequence (whole entry): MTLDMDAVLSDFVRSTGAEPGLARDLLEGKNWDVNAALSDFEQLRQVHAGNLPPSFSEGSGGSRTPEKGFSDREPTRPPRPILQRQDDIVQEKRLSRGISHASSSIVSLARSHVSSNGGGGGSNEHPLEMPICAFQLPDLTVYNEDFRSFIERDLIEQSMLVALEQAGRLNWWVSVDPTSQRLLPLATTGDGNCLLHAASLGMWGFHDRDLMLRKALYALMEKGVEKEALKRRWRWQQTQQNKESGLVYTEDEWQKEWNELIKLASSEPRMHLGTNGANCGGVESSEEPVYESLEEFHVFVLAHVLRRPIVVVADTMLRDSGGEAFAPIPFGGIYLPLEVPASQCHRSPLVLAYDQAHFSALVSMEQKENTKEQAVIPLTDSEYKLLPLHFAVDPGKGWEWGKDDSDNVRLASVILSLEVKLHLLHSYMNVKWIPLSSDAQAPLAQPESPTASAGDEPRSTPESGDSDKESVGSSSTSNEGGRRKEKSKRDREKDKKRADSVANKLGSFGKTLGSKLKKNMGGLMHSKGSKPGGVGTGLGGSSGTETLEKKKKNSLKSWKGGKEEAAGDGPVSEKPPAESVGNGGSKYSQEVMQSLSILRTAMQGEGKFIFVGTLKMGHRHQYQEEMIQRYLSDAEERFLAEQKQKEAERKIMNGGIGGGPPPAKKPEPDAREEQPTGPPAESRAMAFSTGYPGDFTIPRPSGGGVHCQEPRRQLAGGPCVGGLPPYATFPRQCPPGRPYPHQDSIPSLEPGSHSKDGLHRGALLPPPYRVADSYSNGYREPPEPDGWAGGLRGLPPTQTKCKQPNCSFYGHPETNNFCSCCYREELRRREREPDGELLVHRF
How it was run: as §1

[3] = target: PRPF8 (UniProt Q6P2Q9)
How it was run: as §1

[4] = target: T3, PSMD7 (UniProt P51665)
T3 sequence (whole entry): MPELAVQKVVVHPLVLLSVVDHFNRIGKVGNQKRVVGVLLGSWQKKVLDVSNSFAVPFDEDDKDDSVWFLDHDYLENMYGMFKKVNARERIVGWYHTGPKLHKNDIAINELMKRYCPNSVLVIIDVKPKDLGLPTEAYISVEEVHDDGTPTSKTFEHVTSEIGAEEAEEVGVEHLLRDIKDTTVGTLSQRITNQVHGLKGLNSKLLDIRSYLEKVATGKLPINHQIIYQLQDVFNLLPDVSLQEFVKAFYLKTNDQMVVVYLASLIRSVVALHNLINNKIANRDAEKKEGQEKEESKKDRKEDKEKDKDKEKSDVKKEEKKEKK
How it was run: as §1

[5] = target: UCHL1 (UniProt P09936)
How it was run: as §1

[6] = target: T4, UCHL3 (UniProt P15374)
T4 sequence (whole entry): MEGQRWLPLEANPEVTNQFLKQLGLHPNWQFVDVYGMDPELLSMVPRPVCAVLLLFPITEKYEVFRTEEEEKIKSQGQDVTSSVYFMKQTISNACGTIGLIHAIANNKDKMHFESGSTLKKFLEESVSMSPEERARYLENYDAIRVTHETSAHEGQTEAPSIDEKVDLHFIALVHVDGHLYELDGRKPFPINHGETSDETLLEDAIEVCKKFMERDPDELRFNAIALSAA
How it was run: as §1

[7] = target: T5, UCHL5 (UniProt Q9Y5K5)
T5 sequence (whole entry): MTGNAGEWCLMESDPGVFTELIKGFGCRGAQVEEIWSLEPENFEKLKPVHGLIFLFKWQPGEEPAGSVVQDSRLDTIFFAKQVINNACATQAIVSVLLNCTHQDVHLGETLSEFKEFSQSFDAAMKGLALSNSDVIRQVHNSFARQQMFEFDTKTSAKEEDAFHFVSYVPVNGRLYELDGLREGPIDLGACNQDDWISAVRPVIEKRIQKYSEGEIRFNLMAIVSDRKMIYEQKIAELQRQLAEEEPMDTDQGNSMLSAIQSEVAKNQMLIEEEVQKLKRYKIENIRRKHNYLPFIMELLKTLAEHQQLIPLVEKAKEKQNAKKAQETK
How it was run: as §1

[8] = target: USP10 (UniProt Q14694)
How it was run: as §1

[9] = target: T6, USP15 (UniProt Q9Y4E8)
T6 sequence (whole entry): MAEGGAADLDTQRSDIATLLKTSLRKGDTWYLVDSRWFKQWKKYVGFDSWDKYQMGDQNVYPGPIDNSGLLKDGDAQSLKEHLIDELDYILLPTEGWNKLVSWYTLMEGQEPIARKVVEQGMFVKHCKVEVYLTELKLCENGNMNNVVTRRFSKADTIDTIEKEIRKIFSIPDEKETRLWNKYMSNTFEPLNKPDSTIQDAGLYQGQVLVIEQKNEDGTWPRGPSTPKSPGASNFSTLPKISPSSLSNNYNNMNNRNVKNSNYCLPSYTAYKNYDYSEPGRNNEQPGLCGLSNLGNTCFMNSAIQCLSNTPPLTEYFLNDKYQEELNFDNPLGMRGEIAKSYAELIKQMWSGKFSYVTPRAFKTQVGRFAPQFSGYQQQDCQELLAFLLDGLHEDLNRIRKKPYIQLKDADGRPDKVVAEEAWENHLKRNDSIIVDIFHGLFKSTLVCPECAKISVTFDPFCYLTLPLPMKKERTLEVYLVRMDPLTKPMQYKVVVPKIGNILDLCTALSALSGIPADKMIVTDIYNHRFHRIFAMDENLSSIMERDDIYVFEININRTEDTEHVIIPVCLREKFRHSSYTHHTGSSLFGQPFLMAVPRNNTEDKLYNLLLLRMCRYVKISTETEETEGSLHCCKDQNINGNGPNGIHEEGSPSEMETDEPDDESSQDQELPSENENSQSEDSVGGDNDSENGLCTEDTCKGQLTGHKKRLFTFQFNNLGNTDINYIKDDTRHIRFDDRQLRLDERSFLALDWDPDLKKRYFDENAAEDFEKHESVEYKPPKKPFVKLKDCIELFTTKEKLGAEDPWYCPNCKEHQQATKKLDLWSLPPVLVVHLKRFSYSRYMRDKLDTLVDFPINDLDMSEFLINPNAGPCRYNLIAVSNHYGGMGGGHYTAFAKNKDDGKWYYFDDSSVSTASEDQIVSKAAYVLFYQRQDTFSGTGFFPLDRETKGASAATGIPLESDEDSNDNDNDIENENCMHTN
How it was run: as §1

Measured: log2 ratio of Biotin-Ahx-Ub-VS probe labelling

Chain of USP10 (Q14694 whole entry): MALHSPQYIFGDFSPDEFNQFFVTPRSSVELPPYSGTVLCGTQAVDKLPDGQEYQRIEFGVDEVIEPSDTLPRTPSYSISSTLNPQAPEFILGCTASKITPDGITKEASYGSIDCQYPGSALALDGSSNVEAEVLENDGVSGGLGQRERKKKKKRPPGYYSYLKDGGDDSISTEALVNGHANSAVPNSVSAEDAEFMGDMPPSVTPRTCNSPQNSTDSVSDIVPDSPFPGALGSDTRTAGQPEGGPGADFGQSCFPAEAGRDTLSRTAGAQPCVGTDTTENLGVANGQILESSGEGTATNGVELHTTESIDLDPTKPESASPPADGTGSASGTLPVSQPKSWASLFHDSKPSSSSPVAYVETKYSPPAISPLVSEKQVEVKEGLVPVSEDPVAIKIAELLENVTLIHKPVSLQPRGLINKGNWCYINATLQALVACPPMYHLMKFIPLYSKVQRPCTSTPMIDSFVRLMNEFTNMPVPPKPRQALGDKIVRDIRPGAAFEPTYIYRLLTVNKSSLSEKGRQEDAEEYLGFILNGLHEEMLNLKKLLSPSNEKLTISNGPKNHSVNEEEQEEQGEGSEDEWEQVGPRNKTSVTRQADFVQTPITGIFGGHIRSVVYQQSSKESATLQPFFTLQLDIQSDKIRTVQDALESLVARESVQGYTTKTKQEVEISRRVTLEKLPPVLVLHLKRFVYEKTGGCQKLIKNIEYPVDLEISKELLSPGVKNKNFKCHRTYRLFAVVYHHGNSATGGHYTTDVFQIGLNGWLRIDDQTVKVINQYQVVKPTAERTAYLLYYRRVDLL
Chain of UCHL1 (P09936 whole entry, looked up): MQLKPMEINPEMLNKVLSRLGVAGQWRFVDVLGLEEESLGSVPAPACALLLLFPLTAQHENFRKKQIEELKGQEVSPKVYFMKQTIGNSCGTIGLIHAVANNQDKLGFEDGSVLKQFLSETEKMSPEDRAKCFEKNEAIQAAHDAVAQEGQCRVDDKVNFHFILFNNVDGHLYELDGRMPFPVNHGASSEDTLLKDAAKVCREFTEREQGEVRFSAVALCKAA

O=C(CCl)NCCC1=CCCCC1
active: [5] -1.6
inactive: [1] -0.254 | [2] -0.269 | [3] 0.145 | [4] 0.0106 | [6] 0.284 | [7] -0.111 | [8] -0.0126 | [9] -0.103
